The values that follow come from the supplement of paper PMC10646978.

± gives the standard deviation.

Holding throughout (conditions): modulator concentration 10 µM
Assay [1] deals with RAW-Dual (murine macrophage reporter line). The assay can be described thus: NF-kB reporter (SEAP) activity fold change vs agonist alone; higher = enhanced NF-kB activity. The gist of the method:
(§1)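 RAW-Dual murine macrophage reporter cells were seeded at 50 000 per well in 384-well plates and pre-incubated 1 hour at 37 °C with compound pin-transferred to 10 μM final. After 1 hour, a PRR agonist was added and cells incubated overnight. Supernatant NF-κB (SEAP, QUANTI-Blue, 620 nm absorbance) and IRF (Lucia luciferase, QUANTI-Luc, luminescence) signals were divided by the mean agonist-only control on the same plate to give fold change. Two replicate plates were averaged, with errors by propagation.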

For assay [2] the test system is unchanged. The assay can be described thus: IRF reporter (Lucia luciferase) activity fold change vs agonist alone; higher = enhanced IRF activity. The method, boiled down: as §1
Assay [3] shares this test system. The assay can be described thus: viability score (confluency relative to resting cells, overnight) (fraction); higher = more viable, active = viable (0.7 or more). The gist of the method: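 RAW-Dual macrophages in 384-well plates were exposed overnight to compound at 10 μM final. Confluency was imaged with IncuCyte, and two confluency masks were generated with IncuCyte software over all imaged wells. The viability score is confluency expressed relative to resting cells. Compounds were called viable if both masks exceeded 70% of resting cells.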

The mark [4] stands for this setting: agonist: CpG ODN 1826 0.5 ug/mL.

Turning to `Oc1ccc(OCc2ccccc2)cc1`, the NF-kB reporter in assay [1] (setting [4]) was determined as 1.78 ± 0.25; in assay [1] (agonist: LPS 0.1 ug/mL), 1.51 ± 0.34; in assay [1] (agonist: MPLA […]) it was 1.34 ± 0.095. The IRF reporter in assay [2] (agonist: 3'3'-cGAMP 10 ug/mL) turned out to be 0.665 ± 0.033; in assay [2] (agonist: LPS 0.1 ug/mL), 1.46 ± 0.27; in assay [2] (agonist: MPLA […]), 1.42 ± 0.17. Moreover, the viability score in assay [3] is 0.832 (active).
With `CCOC(=O)C(=NNc1ccccc1[N+](=O)[O-])C(=O)CSc1ccc(C)cc1`, the figures for the NF-kB reporter in assay [1] (setting [4]), in assay [1] (agonist: LPS 0.1 ug/mL) and in assay [1] (agonist: MPLA […]) were 0.697 ± 0.046, 0.789 ± 0.049 and 0.919 ± 0.056, respectively. Besides, the figures for the IRF reporter in assay [2] (agonist: 3'3'-cGAMP 10 ug/mL), in assay [2] (agonist: LPS 0.1 ug/mL) and in assay [2] (agonist: MPLA […]) were 0.154 ± 0.0098, 1.14 ± 0.083 and 1.14 ± 0.12, respectively. Also, the viability score in assay [3] is 1 (active).
`COc1ccc2c3c([nH]c2c1)C(=O)CCC3`: the NF-kB reporter worked out at 1.43 ± 0.11 in assay [1] (setting [4]), 0.785 ± 0.066 in assay [1] (agonist: LPS 0.1 ug/mL) and 1.12 ± 0.11 in assay [1] (agonist: MPLA […]). The IRF reporter in assay [2] (agonist: 3'3'-cGAMP 10 ug/mL) turned out to be 0.732 ± 0.067; in assay [2] (agonist: LPS 0.1 ug/mL), 0.561 ± 0.12; in assay [2] (agonist: MPLA […]) it was 0.464 ± 0.11. Also, the viability score in assay [3] is 0.843 (active).
As to `Cn1c2c(c3ccccc31)CCCC2NC=O` (stereo unspecified), the NF-kB reporter in assay [1] (setting [4]) is 0.787 ± 0.061; in assay [1] (agonist: LPS 0.1 ug/mL) it was 0.931 ± 0.06; in assay [1] (agonist: MPLA […]) it was 1.03 ± 0.09. Besides, the IRF reporter in assay [2] (agonist: 3'3'-cGAMP 10 ug/mL) was 0.93 ± 0.042; in assay [2] (agonist: LPS 0.1 ug/mL), 1.36 ± 0.082; in assay [2] (agonist: MPLA […]) it was 1.44 ± 0.14. Besides, the viability score in assay [3] was 1 (active).
Consider `CC1(C)CC(=O)C2=C(C1)OC(N)=C(C#N)C2c1ccccc1C(F)(F)F` (stereo unspecified), for which the results for the NF-kB reporter in assay [1] (setting [4]), in assay [1] (agonist: LPS 0.1 ug/mL) and in assay [1] (agonist: MPLA […]) were 1.01 ± 0.073, 1.09 ± 0.074 and 1.06 ± 0.14, respectively. Further, the figures for the IRF reporter in assay [2] (agonist: 3'3'-cGAMP 10 ug/mL), in assay [2] (agonist: LPS 0.1 ug/mL) and in assay [2] (agonist: MPLA […]) were 0.999 ± 0.059, 1.22 ± 0.086 and 1.26 ± 0.29, respectively. Besides, in assay [3], the viability score is 0.994 (active).
Turning to `CCN(CC)CCNC(=O)c1c(C)[nH]c(/C=C2\C(=O)Nc3ccc(F)cc32)c1C`, the NF-kB reporter in assay [1] (setting [4]) was 0.102 ± 0.0079; in assay [1] (agonist: LPS 0.1 ug/mL), 0.192 ± 0.015; in assay [1] (agonist: MPLA […]), 0.475 ± 0.031. In addition, the results for the IRF reporter in assay [2] (agonist: 3'3'-cGAMP 10 ug/mL), in assay [2] (agonist: LPS 0.1 ug/mL) and in assay [2] (agonist: MPLA […]) were 0.0578 ± 0.003, 0.0794 ± 0.014 and 0.0928 ± 0.022, respectively. Further, the viability score in assay [3] was 0.359 (inactive).
On to `COC(=O)Nc1nc2cc(C(=O)c3cccs3)ccc2[nH]1` [Prestw-100], for which the NF-kB reporter was 2.4 ± 0.14 in assay [1] (setting [4]), 1.31 ± 0.094 in assay [1] (agonist: LPS 0.1 ug/mL) and 1.98 ± 0.13 in assay [1] (agonist: MPLA […]). Besides, the IRF reporter in assay [2] (agonist: 3'3'-cGAMP 10 ug/mL) was found to be 0.101 ± 0.0035; in assay [2] (agonist: LPS 0.1 ug/mL), 1.86 ± 0.18; in assay [2] (agonist: MPLA […]), 2.05 ± 0.19. In addition, the viability score in assay [3] was 0.715 (active).
In the case of `Cl.O[C@@H](c1cc(C(F)(F)F)nc2c(C(F)(F)F)cccc12)[C@H]1CCCCN1`, the NF-kB reporter in assay [1] (setting [4]) was found to be 0.671 ± 0.091; in assay [1] (agonist: LPS 0.1 ug/mL), 0.59 ± 0.044; in assay [1] (agonist: MPLA […]), 1.05 ± 0.071. Further, the results for the IRF reporter in assay [2] (agonist: 3'3'-cGAMP 10 ug/mL), in assay [2] (agonist: LPS 0.1 ug/mL) and in assay [2] (agonist: MPLA […]) were 0.504 ± 0.066, 1.04 ± 0.096 and 2.25 ± 0.17, respectively. Further, the viability score in assay [3] is 0.137 (inactive).
For `CCN(CC)c1ccc2cc(-c3nnc(NCc4ccccc4)s3)c(=O)oc2c1`, the figures for the NF-kB reporter in assay [1] (setting [4]), in assay [1] (agonist: LPS 0.1 ug/mL) and in assay [1] (agonist: MPLA […]) were 1.12 ± 0.15, 1.14 ± 0.072 and 0.912 ± 0.07, respectively. The figures for the IRF reporter in assay [2] (agonist: 3'3'-cGAMP 10 ug/mL), in assay [2] (agonist: LPS 0.1 ug/mL) and in assay [2] (agonist: MPLA […]) were 0.598 ± 0.026, 1.47 ± 0.25 and 1.28 ± 0.22, respectively. Moreover, the viability score in assay [3] is 0.997 (active).
Turning to `CCc1cccc(C)c1NC(=O)C(C)(C)CC`, the NF-kB reporter in assay [1] (setting [4]) worked out at 0.948 ± 0.18; in assay [1] (agonist: LPS 0.1 ug/mL) it was 0.846 ± 0.12; in assay [1] (agonist: MPLA […]), 0.911 ± 0.09. For the same compound, the figures for the IRF reporter in assay [2] (agonist: 3'3'-cGAMP 10 ug/mL), in assay [2] (agonist: LPS 0.1 ug/mL) and in assay [2] (agonist: MPLA […]) were 1.03 ± 0.041, 0.988 ± 0.097 and 0.975 ± 0.1, respectively. In addition, in assay [3], the viability score was 0.995 (active).
Consider `O=C(NCCOc1cccc2cccnc12)c1c(F)cccc1F`, for which the NF-kB reporter in assay [1] (setting [4]) was determined as 0.911 ± 0.088; in assay [1] (agonist: LPS 0.1 ug/mL) it was 1.01 ± 0.13; in assay [1] (agonist: MPLA […]), 0.859 ± 0.049. For the same compound, the IRF reporter came to 0.961 ± 0.048 in assay [2] (agonist: 3'3'-cGAMP 10 ug/mL), 1.01 ± 0.1 in assay [2] (agonist: LPS 0.1 ug/mL) and 1.05 ± 0.31 in assay [2] (agonist: MPLA […]). In assay [3], the viability score is 1.01 (active).
Take `COc1ccc(C)c2sc(NC(=O)c3ccco3)nc12`: the NF-kB reporter in assay [1] (setting [4]) is 1.18 ± 0.089; in assay [1] (agonist: LPS 0.1 ug/mL), 0.847 ± 0.068; in assay [1] (agonist: MPLA […]), 1.11 ± 0.031. The IRF reporter in assay [2] (agonist: 3'3'-cGAMP 10 ug/mL) is 0.863 ± 0.078; in assay [2] (agonist: LPS 0.1 ug/mL), 0.845 ± 0.061; in assay [2] (agonist: MPLA […]), 0.882 ± 0.073. Further, the viability score in assay [3] was 0.971 (active).
On to `COC(=O)C1=CN(C2CC2)C=C(C(=O)OC)C1c1ccccc1OC`, for which the NF-kB reporter in assay [1] (setting [4]) amounted to 0.917 ± 0.074; in assay [1] (agonist: LPS 0.1 ug/mL), 1.05 ± 0.058; in assay [1] (agonist: MPLA […]) it was 0.97 ± 0.061. For the same compound, the IRF reporter in assay [2] (agonist: 3'3'-cGAMP 10 ug/mL) turned out to be 0.934 ± 0.074; in assay [2] (agonist: LPS 0.1 ug/mL), 1.22 ± 0.17; in assay [2] (agonist: MPLA […]), 1 ± 0.097. Further, in assay [3], the viability score is 1.01 (active).
